# Assay outcomes: PubChem BioAssay, several laboratories
# GDH-TPI counter = inhibits GDH-TPI coupling enzymes, artifact for Mtb FBA screen | GDH-TPI coupled enzyme counterscreen, NADH absorbance | inhibition, % at 4.8 µM | 1.2% of 360,000 active; in the data active = inhibition above about 30%
# Anthrax LF inh2 = anthrax lethal factor protease inhibition; P15917; multiplex microsphere protease cleavage assay, LF; inhibition, % at 10 µM; 0.12% of 360,000 active
# BoNT A protease = BoNT A light chain protease inhibition; multiplex microsphere protease substrate cleavage, flow cytometry; 0.17% of 360,000 active; inhibition, % at 10 µM; AID 588499
# Mtb FBA inh = inhibits M. tuberculosis FBA enzyme. 2.3% of 360,000 active. purified M. tuberculosis FBA, fluorescence read-out. inhibition, % at 1 µM. AID 588726; in the data active = inhibition above about 27%
# Target sequence (P9WQA3 whole entry, looked up): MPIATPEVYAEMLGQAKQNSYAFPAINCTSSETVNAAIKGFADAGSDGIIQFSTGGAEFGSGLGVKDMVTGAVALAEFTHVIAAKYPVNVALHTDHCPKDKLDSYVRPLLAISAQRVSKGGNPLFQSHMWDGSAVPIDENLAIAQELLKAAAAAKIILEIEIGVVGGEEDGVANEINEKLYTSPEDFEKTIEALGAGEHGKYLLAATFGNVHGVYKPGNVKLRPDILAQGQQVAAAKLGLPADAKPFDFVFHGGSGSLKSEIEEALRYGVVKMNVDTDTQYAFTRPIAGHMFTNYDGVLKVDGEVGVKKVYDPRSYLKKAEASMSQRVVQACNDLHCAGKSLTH
# BoNT-F LC inh = inhibitors of Botulinum neurotoxin F light chain protease; Multiplex microsphere protease cleavage assay, flow cytometry; inhibition, % at 10 µM; 0.22% of 360,000 active; AID 588497; in the data active = inhibition above about 35%, passing the limit was not always enough; inconclusive = no clear call, values can overlap the other calls
# Autofluor counter = counter-screen for toxin protease inhibitors: compound fluorescence; compound autofluorescence counterscreen, microsphere flow cytometry; hits give high values; fluorescence intensity (no concentration beside the values); 3.1% of 360,000 active; AID 624483; in the data active = fluorescence intensity above about 16000; inconclusive = no clear call, values can overlap the other calls
# Numbers stand for hits; - = inactive; ? = inconclusive; . = no result shown; + = active, no number. Sampled rows, rich in hits. Any-hit rate of the full collection: about 6.7%. Rule as the data show it, unless noted: active = inhibition above about 30%; inconclusive = no clear call, values can overlap the other calls; inactive = below that.
SMILES,GDH-TPI counter,Anthrax LF inh2,BoNT A protease,Mtb FBA inh,BoNT-F LC inh,Autofluor counter
COCC(=O)Nc1sc2c(c1C(=O)OC)C(C(=O)OC)CC2 (stereo not drawn),-,-,-,-,-,20588
COc1ccc(/C=N/NC(=O)c2ccc(NS(=O)(=O)c3cccs3)cc2)cc1,50.9,-,-,-,-,-
Cc1cc(C)c(OCCCNCc2ccccc2)c(Br)c1,-,-,?,-,?,-
CN(C)c1nc2c(c(=O)n(C)c(=O)n2C)n1Cc1ccccc1,-,-,-,-,-,22117
CCc1ccc(-c2nc(CS(=O)CC(=O)NC3CC3)c(C)o2)cc1 (stereo not drawn),-,-,-,-,-,-
CC(=O)C1=C(O)C(=O)N(CCO)C1c1ccccc1 (stereo not drawn),47,-,-,-,-,-
COc1cc(C2CC(c3cccnc3)=NN2c2ccc(F)cc2)cc(OC)c1OC (stereo not drawn),-,-,-,+,-,-
CCOC(=O)c1cc2c(=O)n3cccc(C)c3nc2n(CCCOC)c1=NC(=O)c1cccnc1,-,-,-,+,-,-
Cc1cc(=O)oc2cc(OCc3cc4c(cc3Cl)OCO4)ccc12,-,-,-,-,-,-
O=C(NNS(=O)(=O)c1ccc(F)cc1)c1ccccc1O,-,-,-,-,-,-
COCCNC(=O)CN(Cc1cccs1)C(=O)CCC(=O)Nc1nccs1,-,-,-,-,-,-
CCN(CC)c1ccc(/C=C(/C#N)c2nc3ccc(C)cc3[nH]2)c(OC(C)C)c1,-,-,-,-,64.2,27707
Cc1cc(N/N=C/c2ccccc2O)nc(N2CCOCC2)n1,63.6,-,-,-,-,-
CCCn1c(-c2ccccc2)nc2c(=O)n(C)c(=O)[nH]c21,-,-,-,+,-,-
Cc1ccc(Nc2nc(N)nc(CN3CCN(C)CC3)n2)cc1,-,-,-,-,-,-
c1ccc(C2(CN3CCNC[C@H]3Cc3cccc4ccccc34)CC2)cc1,-,-,-,-,-,-
O=C(N/N=C/c1ccc(OCc2ccccc2)cc1)c1ccco1,-,.,.,-,.,.
COc1ccc(NC(=O)CSc2nc3ccccc3c(=O)n2CCC(=O)N2CCCCC2)cc1,-,-,-,-,-,21679
Cn1cnc2c(N/N=C/c3cccs3)ncnc21,39.1,?,-,-,-,-
Cc1ccc2cc(C(c3nnnn3Cc3ccccc3)N3CCN(c4ccccc4)CC3)c(=O)[nH]c2c1 (stereo not drawn),-,-,-,-,-,23279
CN1C(=O)CSc2ccc(NC(=O)NCc3ccc(F)cc3)cc21,-,-,-,-,-,-
N#CCC(=O)Nc1ccccc1C(=O)O,-,-,-,-,-,-
Cc1ccc(-c2nnc(SCC(=O)Nc3nccs3)n2N)cc1,-,-,-,-,-,-
CCOC(=O)c1sc(=S)n(C)c1NC(=O)c1ccc(OC)cc1,36.5,-,-,-,?,-
Cc1nnc(NC(=O)C2CCCN(c3ncccn3)C2)s1 (stereo not drawn),-,-,-,-,-,22811
SMILES,GDH-TPI counter,Anthrax LF inh2,BoNT A protease,Mtb FBA inh,BoNT-F LC inh,Autofluor counter
Cc1ccc(NC(=O)CC2(CC(=O)O)CCCC2)cc1,-,-,-,-,-,-
COc1cc(OC)cc(C(=O)/C=C2\Sc3ccccc3N2C)c1,-,-,-,-,-,-
O=C(Cn1ccc(C(F)(F)F)n1)Nc1ccc(S(=O)(=O)NCc2ccco2)cc1,-,-,-,-,-,-
CC1(C)CC(=O)C/C(=N\NC(=O)C2CC2c2ccccc2)C1 (stereo not drawn),-,-,-,-,-,-
CCOC(=O)c1nc(-c2ccc(OC)c(OC)c2)cnc1C#N,-,-,-,-,-,-
FC(F)(F)c1cccc(N2CCN(Cc3cccnc3)CC2)c1,-,-,-,-,-,16207
O=C(CN1C(=O)COc2ccccc21)NCCCN1CCN(c2ccccc2F)CC1,-,-,-,-,-,-
COc1ccccc1-c1nnc(SCC(=O)Nc2ccc(N3CCOCC3)cc2)n1C,-,-,-,-,-,-
COc1ccc(CCNC(=O)c2noc3c2CCCC3)cc1OC,-,-,-,-,-,21948
COc1cc(C2C(C#N)=C(N)Oc3c2ccc2ccccc32)ccc1OCC(=O)Nc1ccccc1C (stereo not drawn),-,-,?,-,-,22354
CCn1c(O)c(/C=N/N=C/c2ccccc2)c2ccc(C3=NNC(=O)CC3)cc21,-,-,-,-,-,22930
Cc1[nH]n(-c2ccccc2)c(=O)c1C=Nc1cccc(F)c1,32.5,-,-,-,-,-
Cc1cc2[nH]c(=S)[nH]c2cc1C,-,-,-,-,-,-
CCS(=O)(=O)Nc1ccc(C2=NN(C(=O)c3ccco3)C(c3cccc(F)c3)C2)cc1 (stereo not drawn),-,-,-,-,-,-
C1CCC(n2nnnc2CN2CCCC2)CC1,-,-,-,-,-,23839
CC(=O)N1CCc2cc(NC(=O)C3(C)CCN3CCc3ccccc3)ccc21 (stereo not drawn),-,-,-,-,-,-
CC1CC(C)(C)NC(=S)N1CC(=O)NCc1ccc(Cl)cc1 (stereo not drawn),-,-,-,-,47,-
COc1ccc(N/C=C(\C(C)=O)c2ccc(OC)c(OC)c2)cc1OC,-,-,-,-,-,-
CCN(CC)CCCN(Cc1cc2cc3c(cc2[nH]c1=O)OCO3)C(=S)NCc1ccco1,-,-,-,-,-,-
COc1cccc(-c2n[nH]c(=S)n2Cc2ccco2)c1OC,-,-,-,-,-,20736
CCCc1c(C(=O)N/N=C/c2ccc(C)o2)nnn1-c1nonc1N,42.5,-,-,-,-,-
O=C(/C=C/c1ccc(Cl)cc1)NC(=S)Nc1ccccc1C(=O)O,38,-,-,-,-,-
Cc1ccc2[nH]cc(S(=O)(=O)c3ccc(C)c(C)c3)c(=O)c2c1,-,-,-,-,-,-
CN(C)c1ccc(C=C2C(=O)OC(C)(C)OC2=O)cc1,-,-,-,-,-,-
CC1(C)N=C(c2ccc(Cl)cc2)C(=O)N1,-,-,-,-,-,23886
SMILES,GDH-TPI counter,Anthrax LF inh2,BoNT A protease,Mtb FBA inh,BoNT-F LC inh,Autofluor counter
Cn1cnnc1SCC(=O)Nc1ccccc1,-,-,-,-,-,-
CCCOC(=O)c1c(N)n(Cc2cccs2)c2nc3ccccc3nc12,-,-,-,173,-,-
O=C(CSc1ncccn1)NCCC1=CCCCC1,-,-,-,-,-,-
CCOC(=O)NC(=O)/C(C#N)=C\NNc1ncc(C(F)(F)F)cc1Cl,-,-,-,-,-,-
Cc1ccc(OCC(=O)NCCc2nc3ccccc3[nH]2)c(C)c1,-,-,-,-,-,-
O=C(Cc1ccc([N+](=O)[O-])cc1)NC(C(=O)O)C(O)c1cccc([N+](=O)[O-])c1 (stereo not drawn),-,-,-,-,-,-
Cc1cc(C(=O)NCc2ccccc2Br)no1,-,-,?,-,-,21781
COCCC1CCCCN1C(=O)c1ccc(OC2CCN(C(C)=O)CC2)c(OC)c1 (stereo not drawn),-,-,-,-,-,-
